# Reference: PubChem BioAssay (Tox21)
# Records with an inconclusive call do not appear. Where a call stands in place of a potency, no number is given. Activity calls are given as the source filed them. Unless noted, calls follow the shape of the dose curve; as a rule, active = well fitted curve in the direction sought with a large enough effect in the repeat runs; inconclusive = weak or mixed curves; inactive = no such curve, though single readings can be large; an effect the other way counts as inactive or inconclusive.
# Assays:
# [1] = qHTS assay for small molecules that induce genotoxicity in human embryonic kidney cells expressing luciferase-tagged ATAD5 (AID 651632); also: nearly all actives have a fitted effect of over 15% in size; also: potency is read from the fitted curve at half-maximal effect
# How it was run: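 HEK293T cells carrying a luciferase reporter tagged to ATAD5 were exposed to compound or DMSO vehicle for 16 hr at 37C, 5% CO2. Amplite was added, and after 30 min at room temperature luciferase activity was read as a marker of ATAD5 induction.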
# [2] = qHTS assay for small molecule agonists of the p53 signaling pathway - cell viability (AID 651633; calls by dose curve; also: nearly all actives have a fitted effect of over 30% in size; also: potency is read from the fitted curve at half-maximal effect)
# How it was run: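 Viability counter-read: CellTiter-Glo luminescence (30 min, room temperature) in the same p53RE-bla plates. These plates had been exposed to compounds for 16 h at 37 C.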
# [3] = qHTS assay for small molecule disruptors of the mitochondrial membrane potential - cell viability (AID 720634; calls by dose curve; also: nearly all actives have a fitted effect of over 20% in size; also: potency is read from the fitted curve at half-maximal effect)
# How it was run: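 HepG2 cells seeded overnight at 37 C, then exposed to compound or DMSO for 1 hr at 37 C, 5% CO2. m-MPI dye added, then CellTiter-Glo for 30 min at room temperature; viability read as ATP luminescence.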
# [4] = qHTS assay for small molecule disruptors of the mitochondrial membrane potential (AID 720635); also: potency is read from the fitted curve at half-maximal effect
# How it was run: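 Mitochondrial membrane potential tracked with Mito-MPS dye, red aggregates (ex 540/em 590 nm) against green monomers (ex 490/em 535 nm). Compound treatment 1 hr at 37C, dye 30 min in HepG2.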
# [5] = qHTS assay to test for compound auto fluorescence at 590 nm (red) in HepG2 cells (AID 720674)
# How it was run: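 Red autofluorescence (Ex/Em 540/590 nm, Rose Bengal sodium equivalents) was measured in HepG2 cells, 2,000 per well in MEM plus 10% FBS, plated overnight at 37 C. Readings were taken 1 hr after adding 23 nL compound or DMSO, at 37 C and 5% CO2.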
# [6] = qHTS assay to test for compound auto fluorescence at 535 nm (green) in HepG2 cells (AID 720675)
# [7] = qHTS assay to test for compound auto fluorescence at 460 nm (blue) in HEK293 cells (AID 720678)
# How it was run: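 Blue read-out at excitation 405 nm and emission 460 nm follows overnight compound exposure of HEK293 cells at 37C in 5% CO2. Activity is given as auto fluorescence equivalency to triamterene.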
# [8] = qHTS assay to test for compound auto fluorescence at 590 nm (red) in HEK293 cells (AID 720679)
# How it was run: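 Red channel, Ex/Em 540/590nm; signal expressed as equivalency to Rose Bengal sodium. HEK293, 2,000 cells/well, 10% dialyzed FBS; 23 nL compound pinned after 4-5 hr attachment; overnight 37C/5% CO2 before reading.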
# [9] = qHTS assay to test for compound auto fluorescence at 535 nm (green) in HEK293 cells (AID 720680)
# [10] = qHTS assay to test for compound auto fluorescence at 460 nm (blue) in HEK293 cell free culture (AID 720681)
# How it was run: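 Blue fluorescence (Ex 405/Em 460 nm, triamterene-equivalent) was read immediately after pin transfer of compound or DMSO into medium (DMEM, 10% FBS) without cells.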
# [11] = qHTS assay to test for compound auto fluorescence at 535 nm (green) in HEK293 cell free culture (AID 720682)
# How it was run: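 No cells present: wells hold DMEM supplemented with 10% FBS, into which compound or vehicle is pinned. Green emission is then recorded (485 nm excitation, 535 nm emission) and scaled to fluorescein.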
# [12] = qHTS assay to test for compound auto fluorescence at 590 nm (red) in HEK293 cell free culture (AID 720683)
# How it was run: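 Red-channel autofluorescence of compounds in culture medium (DMEM, 10% FBS), no cells, measured at 540/590 nm. Rose Bengal sodium is the reference fluorophore for equivalence.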
# [13] = qHTS assay to test for compound auto fluorescence at 590 nm (red) in HepG2 cell free culture (AID 720684)
# How it was run: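 Plate contents were MEM with 10% FBS plus test compound or DMSO, no cells. Fluorescence was recorded with 540 nm excitation and 590 nm emission.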
# [14] = qHTS assay to test for compound auto fluorescence at 460 nm (blue) in HepG2 cell free culture (AID 720685)
# How it was run: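 Compound (23 nL) or DMSO pinned into cell-free MEM with 10% FBS; blue fluorescence read at 405/460 nm excitation/emission, expressed as auto-fluorescence equivalency to triamterene.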
# [15] = qHTS assay to test for compound auto fluorescence at 535 nm (green) in HepG2 cell free culture (AID 720686)
# [16] = qHTS assay to test for compound auto fluorescence at 460 nm (blue) in HepG2 cells (AID 720687)
# How it was run: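 Blue-channel autofluorescence (Ex/Em 405/460 nm, triamterene-equivalent) was measured after 1 hr compound exposure at 37 C, 5% CO2. Cells were HepG2, plated overnight at 37 C in MEM plus 10% FBS.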
# [17] = molecular target: Glucocorticoid receptor (Homo sapiens) (UniProt P04150); assay: qHTS assay to identify small molecule agonists of the glucocorticoid receptor (GR) signaling pathway (AID 720691; active = well fitted activation curve with a large enough effect in the signal ratio in the repeat runs, not every such curve was filed as active; the % refers to the signal ratio); details: GR-bla HeLa, beta-lactamase reporter ratio, 18 h; activation: at 62.4 µM (top of the series)
# How it was run: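 GR-bla HeLa cells (beta-lactamase reporter under glucocorticoid response element) were plated 4 h at 37 C/5% CO2, given compounds in DMSO, and incubated 18 h at 37 C. LiveBLAzer B/G FRET substrate was added for 2 h at room temperature, then fluorescence intensity read.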
# [18] = molecular target: Glucocorticoid receptor (Homo sapiens) (UniProt P04150); assay: qHTS assay to identify small molecule antagonists of the glucocorticoid receptor (GR) signaling pathway (AID 720692; active = well fitted inhibition curve with a large enough effect in the signal ratio in the repeat runs, not every such curve was filed as active; the % refers to the signal ratio; also: potency is read from the fitted curve at half-maximal effect)
# How it was run: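 GR-bla HeLa cells (beta-lactamase reporter under glucocorticoid response element) were pre-plated 4 h at 37 C, treated with compounds plus 5 nM dexamethasone (final) for 18 h, then read by LiveBLAzer B/G FRET fluorescence after 2 h.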
# [19] = qHTS assay for small molecules that induce genotoxicity in human embryonic kidney cells expressing luciferase-tagged ATAD5 - cell viability (AID 651634; calls by dose curve; also: nearly all actives have a fitted effect of over 25% in size; also: potency is read from the fitted curve at half-maximal effect)
# How it was run: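 HEK293T cells expressing luciferase-tagged ATAD5 were exposed to compound or DMSO for 15.5 hr at 37C, 5% CO2. Viability was then read as live-cell protease activity by CellTiter-Fluor fluorescence after 30 min at 37C.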
# Chain of Glucocorticoid receptor (Homo sapiens) (P04150 whole entry, looked up): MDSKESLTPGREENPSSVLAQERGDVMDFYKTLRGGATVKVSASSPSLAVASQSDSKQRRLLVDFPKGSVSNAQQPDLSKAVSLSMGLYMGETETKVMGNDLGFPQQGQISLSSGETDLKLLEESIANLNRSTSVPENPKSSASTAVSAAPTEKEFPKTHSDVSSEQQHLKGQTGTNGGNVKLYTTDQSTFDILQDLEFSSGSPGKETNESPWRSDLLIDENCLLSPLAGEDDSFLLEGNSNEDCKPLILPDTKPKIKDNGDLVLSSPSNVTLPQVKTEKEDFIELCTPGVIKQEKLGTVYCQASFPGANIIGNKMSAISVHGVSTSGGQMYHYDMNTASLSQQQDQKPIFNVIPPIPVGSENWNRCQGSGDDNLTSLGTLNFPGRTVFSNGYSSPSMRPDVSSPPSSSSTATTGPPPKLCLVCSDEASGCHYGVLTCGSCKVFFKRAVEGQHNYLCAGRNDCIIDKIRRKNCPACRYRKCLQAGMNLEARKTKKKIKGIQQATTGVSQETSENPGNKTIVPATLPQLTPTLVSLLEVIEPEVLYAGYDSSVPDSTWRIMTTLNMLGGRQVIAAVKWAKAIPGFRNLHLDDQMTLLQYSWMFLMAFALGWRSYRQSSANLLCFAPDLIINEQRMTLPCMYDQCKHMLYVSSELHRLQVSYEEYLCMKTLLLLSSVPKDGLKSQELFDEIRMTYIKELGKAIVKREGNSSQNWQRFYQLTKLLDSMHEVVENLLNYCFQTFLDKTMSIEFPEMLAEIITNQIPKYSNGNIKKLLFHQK
SMILES,Potency [1],Potency [2],Potency [3],Potency [4],Potency [5],Potency [6],Potency [7],Potency [8],Potency [9],Potency [10],Potency [11],Potency [12],Potency [13],outcome [14],Potency [15],outcome [16],Potency [17],Potency [18],Potency [19]
Cn1c(O)c(N=NC(N)=S)c2ccccc21,inactive,inactive,inactive,4.95 µM (active),inactive,inactive,inactive,inactive,inactive,inactive,inactive,inactive,inactive,inactive,inactive,inactive,,,
C/C1=C2N=C(/C=C3N=C(/C(C)=C4\[N-][C@@](C)([C@@H]5N=C1[C@](C)(CCC(=O)NCC(C)OP(=O)(O)O[C@H]1[C@@H](O)[C@@H](n6cnc7cc(C)c(C)cc76)O[C@@H]1CO)[C@H]5CC(N)=O)[C@@](C)(CC(N)=O)[C@@H]4CCC(N)=O)[C@@](C)(CC(N)=O)[C@@H]\3CCC(N)=O)C(C)(C)[C@@H]/2CCC(N)=O.CC(=O)O.[Co] (stereo partly drawn),inactive,inactive,inactive,,inactive,inactive,inactive,inactive,inactive,inactive,inactive,inactive,inactive,inactive,inactive,inactive,inactive,inactive,
CC(CN1c2ccccc2Sc2ccc(S(=O)(=O)N(C)C)cc21)N(C)C (stereo not drawn),inactive,inactive,inactive,,,inactive,inactive,inactive,inactive,inactive,inactive,inactive,inactive,inactive,inactive,inactive,inactive,inactive,inactive
COC(=O)C1=C(C#N)NC(C)=C(C(=O)OC(C)C)C1c1cccc([N+](=O)[O-])c1 (stereo not drawn),inactive,inactive,11.9 µM (active),19.7 µM (active),inactive,inactive,inactive,inactive,inactive,inactive,inactive,inactive,inactive,inactive,inactive,inactive,,19 µM (active),
COc1cc(NCCCC(C)N)c2ncccc2c1 (stereo not drawn),inactive,inactive,inactive,,,inactive,inactive,inactive,inactive,inactive,inactive,inactive,inactive,inactive,inactive,inactive,inactive,,inactive
CCOc1cc(-c2nccc3cc(OC)c(OC)cc23)cc(OCC)c1OCC,inactive,inactive,,,inactive,inactive,inactive,inactive,inactive,inactive,inactive,inactive,inactive,inactive,inactive,inactive,inactive,inactive,26.6 µM (active)
CCCCCc1ccc(C)cc1O,inactive,inactive,,10.6 µM (active),inactive,inactive,inactive,,inactive,inactive,inactive,inactive,inactive,inactive,inactive,inactive,,inactive,inactive
C=CC[C@@H]1/C=C(\C)C[C@H](C)C[C@H](OC)[C@H]2O[C@@](O)(C(=O)C(=O)N3CCCC[C@H]3C(=O)O[C@H](/C(C)=C/[C@@H]3CC[C@@H](O)[C@H](OC)C3)[C@H](C)[C@@H](O)CC1=O)[C@H](C)C[C@@H]2OC,inactive,26.6 µM (active),inactive,,inactive,inactive,inactive,inactive,inactive,inactive,inactive,inactive,inactive,inactive,inactive,inactive,inactive,,
CC(C)=CCC/C(C)=C/C=C/C(C)=C/C=C/C(C)=C/C=C/C=C(C)/C=C/C=C(C)/C=C/C=C(\C)CCC=C(C)C,inactive,inactive,inactive,,,inactive,inactive,inactive,inactive,inactive,inactive,inactive,inactive,inactive,inactive,inactive,inactive,inactive,inactive
CCN(CC)Cc1cc(Nc2ccnc3cc(Cl)ccc23)ccc1O,inactive,inactive,inactive,inactive,inactive,inactive,inactive,inactive,inactive,inactive,inactive,inactive,inactive,inactive,inactive,inactive,inactive,inactive,
CN[C@H]1CCc2cc(OC)c(OC)c(OC)c2-c2ccc(OC)c(=O)cc21,0.237 µM (active),inactive,inactive,0.335 µM (active),,inactive,,inactive,inactive,inactive,inactive,inactive,inactive,inactive,inactive,inactive,inactive,,
CN=C1C=CC(=C(c2ccc(N(C)C)cc2)c2ccc(N(C)C)cc2)C=C1,inactive,18.8 µM (active),,0.0441 µM (active),inactive,inactive,inactive,inactive,inactive,inactive,inactive,inactive,inactive,inactive,inactive,inactive,,,4.73 µM (active)
O=C(Nc1ccc(Br)cc1)c1cc(Br)c(Br)s1,inactive,29.8 µM (active),3.35 µM (active),0.668 µM (active),inactive,inactive,inactive,inactive,inactive,inactive,inactive,inactive,,inactive,inactive,inactive,,,
